From PubChem BioAssay AID1159580 (chemical genetic matrix, 2015)
Out of some 5,500 compounds screened, about 2,000 (36%) were called active. About 18% were inconclusive and are not listed. Cut-off read from the data, not from the text of the source: active = normalized growth mostly below about 0.91 (no sharp cut-off); inconclusive = no clear call, values can overlap the other calls; inactive = mostly above about 0.92. Some of the results follow.

Assay: chemical genetic growth profiling, strain panel (AID 1159580);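 note: tested at 20 µM; growth read once vehicle control cultures reached saturation at 30 °C; 1 = growth at the plate median or of vehicle wells; lower values mean less growth of the strain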
Conditions: S. cerevisiae deletion strains, growth OD

Measured: normalized growth

C/C(=N/NC(=S)NCC(C)(C)C)c1cc(F)cc(Cl)c1O
active: locus YHR030C, strain SLT2, stronger effect = lower value 0.681 | locus YLR113W, strain HOG1, stronger effect = lower value 0.735 | locus YPL256C, strain CLN2, stronger effect = lower value 0.782
inactive: locus YAR019C, strain CDC15, stronger effect = lower value 0.963 | locus YBL105C, strain PKC1, stronger effect = lower value 0.961 | locus YBR135W, strain CKS1, stronger effect = lower value 0.956 | locus YBR136W, strain MEC1, stronger effect = lower value 0.959 | locus YBR160W, strain CDC28, stronger effect = lower value 0.97 | locus YDL017W, strain CDC7, stronger effect = lower value 0.953 | locus YDL028C, strain MPS1, stronger effect = lower value 0.959 | locus YDL101C, strain DUN1, stronger effect = lower value 0.967 | locus YDL108W, strain KIN28, stronger effect = lower value 0.972 | locus YDL132W, strain cdc53, stronger effect = lower value 0.98 | locus YDL214C, strain PRR2, stronger effect = lower value 0.942 | locus YDR052C, strain DBF4, stronger effect = lower value 0.971 | locus YDR054C, strain cdc34, stronger effect = lower value 0.976 | locus YDR226W, strain ADK1, stronger effect = lower value 0.965 | locus YDR477W, strain SNF1, stronger effect = lower value 0.928 | locus YER123W, strain YCK3, stronger effect = lower value 0.928 | locus YER133W, strain GLC7, stronger effect = lower value 0.955 | locus YFL009W, strain cdc4, stronger effect = lower value 0.966 | locus YFL029C, strain CAK1, stronger effect = lower value 0.953 | locus YFR003C, strain YPI1, stronger effect = lower value 0.963 | locus YFR019W, strain FAB1, stronger effect = lower value 0.992 | locus YFR028C, strain CDC14, stronger effect = lower value 0.961 | locus YGR040W, strain KSS1, stronger effect = lower value 0.922 | locus YGR052W, strain FMP48, stronger effect = lower value 0.938 | locus YGR092W, strain DBF2, stronger effect = lower value 0.716 | locus YHR079C, strain IRE1, stronger effect = lower value 0.784 | locus YHR082C, strain KSP1, stronger effect = lower value 0.964 | locus YHR205W, strain SCH9, stronger effect = lower value 0.941 | locus YIL147C, strain SLN1, stronger effect = lower value 0.963 | locus YJL095W, strain BCK1, stronger effect = lower value 0.852 | locus YJL128C, strain PBS2, stronger effect = lower value 0.952 | locus YJL157C, strain FAR1, stronger effect = lower value 0.936 | locus YJR016C, strain ILV3, stronger effect = lower value 0.961 | locus YJR066W, strain TOR1 (second series), stronger effect = lower value 0.868 | locus YJR066W, strain TOR1, stronger effect = lower value 0.894 | locus YKL048C, strain ELM1, stronger effect = lower value 0.946 | locus YKL067W, strain YNK1, stronger effect = lower value 0.962 | locus YKL101W, strain HSL1, stronger effect = lower value 0.923 | locus YKL193C, strain SDS22, stronger effect = lower value 0.966 | locus YKL203C, strain TOR2, stronger effect = lower value 0.94 | locus YLR133W, strain CKI1, stronger effect = lower value 0.884 | locus YLR403W, strain SFP1, stronger effect = lower value 0.837 | locus YML070W, strain DAK1, stronger effect = lower value 0.941 | locus YMR001C, strain CDC5, stronger effect = lower value 0.961 | locus YMR205C, strain PFK2 (second series), stronger effect = lower value 0.939 | locus YMR277W, strain FCP1, stronger effect = lower value 0.96 | locus YNL006W, strain LST8, stronger effect = lower value 0.972 | locus YNL020C, strain ARK1, stronger effect = lower value 0.837 | locus YNL161W, strain CBK1, stronger effect = lower value 0.956 | locus YNL183C, strain NPR1, stronger effect = lower value 0.947 | locus YNL207W, strain RIO2, stronger effect = lower value 0.962 | locus YNL222W, strain SSU72, stronger effect = lower value 0.959 | locus YNL307C, strain MCK1 (second series), stronger effect = lower value 0.883 | locus YOL078W, strain AVO1, stronger effect = lower value 0.974 | locus YOL136C, strain PFK27, stronger effect = lower value 0.948 | locus YOR061W, strain CKA2, stronger effect = lower value 0.869 | locus YOR119C, strain RIO1, stronger effect = lower value 0.984 | locus YOR231W, strain MKK1, stronger effect = lower value 0.837 | locus YOR329C, strain SCD5, stronger effect = lower value 0.964 | locus YPL031C, strain PHO85, stronger effect = lower value 0.915 | locus YPL153C, strain RAD53, stronger effect = lower value 0.913 | locus YPL204W, strain HRR25, stronger effect = lower value 0.92 | locus YPL209C, strain IPL1, stronger effect = lower value 0.959 | locus YPR025C, strain CCL1, stronger effect = lower value 0.965 | locus YPR106W, strain ISR1, stronger effect = lower value 0.989 | locus YPR111W, strain DBF20, stronger effect = lower value 0.968 | strain NNK1, stronger effect = lower value 0.973 | strain TSCII, stronger effect = lower value 0.956
